Values joined by “and” are separate entries in the source; they are usually repeats but may differ in a detail not shown here. Equal entries are not always repeated. Unmarked numbers belong to inactive results. For some assays here: Entries with a potency or affinity are not part of this list. Active and inactive are the calls of the source. Unless noted, how the calls were made is not given here.
How the values were obtained:
[1] = antimalarial activity against Dd2 strain (AID 2302;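 active means growth inhibition above 50% at the single 2 µM test dose, taken to imply half-maximal potency below 2 µM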;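 further: 0% = DMSO untreated growth and 100% = chloroquine plus artemisinin killed control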); details: P. falciparum Dd2 in RBCs, LDH growth readout, 72 h; at 2 µM; stronger effect = higher value
[2] = HepG2 cytotoxicity, primary screen, cytotoxicity control for P. falciparum antimalarial project, cell-based, ATP luminescence (AID 2303;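 active means inhibition above 50%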;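 further: 0% = DMSO wells and 100% = digitonin-killed cells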); details: HepG2 viability, 24-48 h, at 10 µM, stronger effect = higher value
[3] = target: L-lactate dehydrogenase (Plasmodium falciparum (isolate CDC / Honduras)) (UniProt Q27743); experiment: PfLDH activity inhibition – cell lysate, 3D7 strain, counter-screen for P. falciparum growth inhibition project (AID 2304);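 further: 0% = vehicle and 100% = reference inhibitor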; details: P. falciparum 3D7 crude extract, LDH APAD/NBT absorbance; at 2 µM; stronger effect = higher value
Sequence of L-lactate dehydrogenase (Plasmodium falciparum (isolate CDC / Honduras)) (Q27743 whole entry, looked up): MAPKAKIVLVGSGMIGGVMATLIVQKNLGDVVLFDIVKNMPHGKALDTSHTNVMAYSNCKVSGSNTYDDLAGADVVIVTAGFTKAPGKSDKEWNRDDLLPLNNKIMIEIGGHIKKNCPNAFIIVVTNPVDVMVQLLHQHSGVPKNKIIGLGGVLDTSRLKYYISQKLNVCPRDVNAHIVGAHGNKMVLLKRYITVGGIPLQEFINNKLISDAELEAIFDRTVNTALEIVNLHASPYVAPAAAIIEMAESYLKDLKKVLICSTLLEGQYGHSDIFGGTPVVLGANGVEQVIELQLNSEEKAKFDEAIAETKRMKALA

[4] = inhibition of 3D7 malaria parasite growth – strain 3D7 (AID 2306);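 further: 0% = DMSO wells and 100% = chloroquine plus artemisinin control wells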; details: P. falciparum 3D7 erythrocytic growth, LDH absorbance, 72 h; at 2 µM; stronger effect = higher value
[5] = target: Calcium-dependent protein kinase 1 (Plasmodium falciparum (isolate 3D7)) (UniProt P62344); experiment: PfCDPK1 kinase inhibitors, biochemical, TCAMS library (AID 1159585; cut-off not given, nearly all actives have IC50 up to about 0.98 µM;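 further: inhibitors leave more ATP so luminescence rises with inhibition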); details: recombinant PfCDPK1, Kinase-Glo ATP depletion luminescence
Sequence of Calcium-dependent protein kinase 1 (Plasmodium falciparum (isolate 3D7)) (P62344 whole entry, looked up): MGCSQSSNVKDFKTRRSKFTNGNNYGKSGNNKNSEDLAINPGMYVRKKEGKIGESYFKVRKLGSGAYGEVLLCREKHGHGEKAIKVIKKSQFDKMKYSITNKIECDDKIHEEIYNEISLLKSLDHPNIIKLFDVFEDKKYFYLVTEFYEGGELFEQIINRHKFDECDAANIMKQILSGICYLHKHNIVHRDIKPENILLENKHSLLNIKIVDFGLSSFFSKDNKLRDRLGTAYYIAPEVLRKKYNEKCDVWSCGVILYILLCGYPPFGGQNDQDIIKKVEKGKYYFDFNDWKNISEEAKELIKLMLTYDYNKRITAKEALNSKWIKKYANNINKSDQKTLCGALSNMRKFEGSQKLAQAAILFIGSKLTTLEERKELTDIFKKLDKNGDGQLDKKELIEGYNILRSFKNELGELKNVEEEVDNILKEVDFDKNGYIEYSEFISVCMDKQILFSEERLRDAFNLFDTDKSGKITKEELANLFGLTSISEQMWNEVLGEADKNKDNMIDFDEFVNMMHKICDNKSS

[6] = target: Plasmodium falciparum protein kinase 6 (PK6, PF3D7_1337100) (UniProt Q8IDW1); experiment: PfPK6 kinase inhibitors, biochemical, TCAMS library (AID 1159586); details: recombinant PfPK6, Kinase-Glo ATP depletion luminescence
Sequence of Plasmodium falciparum protein kinase 6 (PK6, PF3D7_1337100) (Q8IDW1 1-305): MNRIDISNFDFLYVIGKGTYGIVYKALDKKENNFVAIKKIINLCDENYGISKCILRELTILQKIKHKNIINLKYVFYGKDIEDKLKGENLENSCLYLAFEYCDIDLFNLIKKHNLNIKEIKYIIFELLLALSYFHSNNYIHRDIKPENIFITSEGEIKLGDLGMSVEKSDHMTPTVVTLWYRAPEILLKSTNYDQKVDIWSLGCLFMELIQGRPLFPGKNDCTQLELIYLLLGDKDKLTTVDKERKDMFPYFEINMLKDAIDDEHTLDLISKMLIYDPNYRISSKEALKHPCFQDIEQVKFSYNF

[7] = target: Protein kinase 7 (PK7), Plasmodium falciparum 3D7 (PF3D7_0213400) (UniProt Q7YTF7); experiment: inhibition of Plasmodium PK7 catalytic activity – biochemical, TCAMS antimalarial set, Kinase-Glo luminescence (AID 1159587); details: recombinant PfPK7, Kinase-Glo ATP depletion luminescence
Sequence of Protein kinase 7 (PK7), Plasmodium falciparum 3D7 (PF3D7_0213400) (Q7YTF7 1-343): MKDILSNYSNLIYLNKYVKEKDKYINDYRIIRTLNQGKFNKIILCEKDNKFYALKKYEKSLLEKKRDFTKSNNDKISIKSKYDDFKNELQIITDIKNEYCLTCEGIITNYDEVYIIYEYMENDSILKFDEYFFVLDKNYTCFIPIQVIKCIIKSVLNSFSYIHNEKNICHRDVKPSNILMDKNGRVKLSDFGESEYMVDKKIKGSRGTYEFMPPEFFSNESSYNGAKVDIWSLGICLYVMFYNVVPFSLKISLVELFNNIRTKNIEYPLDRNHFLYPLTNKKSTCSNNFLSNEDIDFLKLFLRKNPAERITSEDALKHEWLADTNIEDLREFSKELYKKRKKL

[8] = target: Calcium-dependent protein kinase 4 (Plasmodium falciparum (isolate 3D7)) (UniProt Q8IBS5); experiment: PfCDPK4 kinase inhibitors, biochemical, TCAMS library (AID 1159588; cut-off not given, nearly all actives have IC50 up to about 0.91 µM); details: recombinant PfCDPK4, Kinase-Glo ATP depletion luminescence
Sequence of Calcium-dependent protein kinase 4 (Plasmodium falciparum (isolate 3D7)) (Q8IBS5 whole entry, looked up): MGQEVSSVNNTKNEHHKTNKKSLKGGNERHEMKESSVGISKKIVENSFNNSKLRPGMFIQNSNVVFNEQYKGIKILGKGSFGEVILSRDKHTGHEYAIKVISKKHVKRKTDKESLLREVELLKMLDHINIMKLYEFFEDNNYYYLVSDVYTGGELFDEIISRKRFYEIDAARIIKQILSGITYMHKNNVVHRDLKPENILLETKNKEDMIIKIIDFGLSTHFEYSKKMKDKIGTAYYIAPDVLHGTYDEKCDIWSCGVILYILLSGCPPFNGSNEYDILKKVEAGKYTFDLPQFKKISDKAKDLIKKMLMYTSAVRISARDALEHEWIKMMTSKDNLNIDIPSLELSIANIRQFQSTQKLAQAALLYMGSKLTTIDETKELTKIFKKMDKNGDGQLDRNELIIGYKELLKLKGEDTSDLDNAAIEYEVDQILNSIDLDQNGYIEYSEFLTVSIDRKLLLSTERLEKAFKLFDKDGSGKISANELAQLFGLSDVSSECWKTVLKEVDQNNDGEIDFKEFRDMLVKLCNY

COC(=O)c1ccc(CC(C)NCC(O)c2cc(Cl)c(N)c(Cl)c2)cc1 (configuration not stated)
growth inhibition [1]: 66% (active)
inhibition [2]: -2%
inhibition [3]: -7%
growth inhibition [4]: 91% (active)
outcome [5]: inactive
outcome [6]: inactive
outcome [7]: inactive
outcome [8]: inactive

O=C(CCc1ccc(Cl)cc1Cl)NC1CCC(CN2CCC(c3c[nH]c4ccccc34)CC2)CC1 (configuration not stated)
growth inhibition [1]: 4% and 45%
inhibition [2]: 33% and 44%
inhibition [3]: -4% and 2%
growth inhibition [4]: 97% (active) and 100% (active)
outcome [5]: inactive
outcome [6]: inactive
outcome [7]: inactive
outcome [8]: inactive

CCC1(C)CC(CCNCc2ccccc2O)(c2ccc(C)cc2)CCO1 (configuration not stated)
growth inhibition [1]: 66% (active)
inhibition [2]: 9%
inhibition [3]: -7%
growth inhibition [4]: 97% (active)
outcome [5]: inactive
outcome [6]: inactive
outcome [7]: inactive
outcome [8]: inactive

COC(=O)c1ccc(CC(C)NCC(O)c2cccc(SC(F)(F)F)c2)cc1 (configuration not stated)
growth inhibition [1]: 72% (active)
inhibition [2]: 7%
inhibition [3]: -2%
growth inhibition [4]: 96% (active)
outcome [5]: inactive
outcome [6]: inactive
outcome [7]: inactive
outcome [8]: inactive

O=C(/C=C/c1ccc(Cl)c(Cl)c1)N1CCC(CN2CCC(c3c[nH]c4cc5c(cc34)OCO5)CC2)CC1
growth inhibition [1]: 75% (active)
inhibition [2]: 41%
inhibition [3]: -2%
growth inhibition [4]: 102% (active)
outcome [5]: inactive
outcome [6]: inactive
outcome [7]: inactive
outcome [8]: inactive

CC(C)CN1CCC(N(C)c2cc(NC(=O)c3cccc(F)c3)ccn2)CC1
growth inhibition [1]: 10%
inhibition [2]: 8%
inhibition [3]: -1%
growth inhibition [4]: 97% (active)
outcome [5]: inactive
outcome [6]: inactive
outcome [7]: inactive
outcome [8]: inactive

COc1ccc(C[C@@H](C)NC[C@H](O)c2cccc(Cl)c2)cc1F
growth inhibition [1]: 76% (active)
inhibition [2]: 2%
inhibition [3]: -2%
growth inhibition [4]: 88% (active)
outcome [5]: inactive
outcome [6]: inactive
outcome [7]: inactive
outcome [8]: inactive

CC(Cc1ccc(NC(=O)CCNCc2ccccc2)cc1)NCCc1cccc(Cl)c1 (configuration not stated)
growth inhibition [1]: 100% (active)
inhibition [2]: 101% (active)
inhibition [3]: 3%
growth inhibition [4]: 101% (active)
outcome [5]: inactive
outcome [6]: inactive
outcome [7]: inactive
outcome [8]: inactive

N#Cc1c(Cl)cccc1Oc1ccc(S(=O)(=O)NC2CCC(CN3CCC(c4c[nH]c5ccccc45)CC3)CC2)cc1 (configuration not stated)
growth inhibition [1]: 36% and 16%
inhibition [2]: 31% and 29%
inhibition [3]: 3% and -3%
growth inhibition [4]: 101% (active) and 85% (active)
outcome [5]: inactive
outcome [6]: inactive
outcome [7]: inactive
outcome [8]: inactive

CN(c1cc(NC(=O)c2cccs2)ccn1)C1CCN(Cc2cccc(F)c2)CC1
growth inhibition [1]: 95% (active)
inhibition [2]: -1%
inhibition [3]: 4%
growth inhibition [4]: 94% (active)
outcome [5]: inactive
outcome [6]: inactive
outcome [7]: inactive
outcome [8]: inactive

O=C1Nc2cccc3c2C1(CCCCN1CC=C(c2c[nH]c4ncccc24)CC1)CCC3 (configuration not stated)
growth inhibition [1]: 80% (active)
inhibition [2]: 11%
inhibition [3]: -5%
growth inhibition [4]: 92% (active)
outcome [5]: inactive
outcome [6]: inactive
outcome [7]: inactive
outcome [8]: inactive

O=C(/C=C/c1ccc(Cl)c(Cl)c1)N1CCC(CN2[C@@H]3CC[C@H]2CC(c2c[nH]c4ccccc24)C3)CC1 (some centres not stated)
growth inhibition [1]: 66% (active)
inhibition [2]: 84% (active)
inhibition [3]: -3%
growth inhibition [4]: 100% (active)
outcome [5]: inactive
outcome [6]: inactive
outcome [7]: inactive
outcome [8]: inactive

CC[C@H]1CN2CC[C@H]1C[C@H]2[C@H](O)c1cc(/C=C/c2ccccc2)nc2ccc(OC)cc12
growth inhibition [1]: 99% (active)
inhibition [2]: 16%
inhibition [3]: -1%
growth inhibition [4]: 99% (active)
outcome [5]: inactive
outcome [6]: inactive
outcome [7]: inactive
outcome [8]: inactive

OC(CNC1CCCCC1)c1ccc(Cl)c(Cl)c1 (configuration not stated)
growth inhibition [1]: 96% (active)
inhibition [2]: 17%
inhibition [3]: -1%
growth inhibition [4]: 99% (active)
outcome [5]: inactive
outcome [6]: inactive
outcome [7]: inactive
outcome [8]: inactive

CCCCCc1cc(O)c2c(c1)OC(C)(C)CC2C1=CCN(Cc2cnc3ccccc3c2)CC1 (configuration not stated)
growth inhibition [1]: 98% (active)
inhibition [2]: 27%
inhibition [3]: 0%
growth inhibition [4]: 98% (active)
outcome [5]: inactive
outcome [6]: inactive
outcome [7]: inactive
outcome [8]: inactive

CC[C@H]1CN2CC[C@H]1C[C@H]2[C@H](O)c1cc(N2CCCC2)nc2ccc(OC)cc12
growth inhibition [1]: 100% (active)
inhibition [2]: -13%
inhibition [3]: 6%
growth inhibition [4]: 98% (active)
outcome [5]: inactive
outcome [6]: inactive
outcome [7]: inactive
outcome [8]: inactive

O=C1c2ccccc2CCC1CCN1CC=C(c2c[nH]c3ccccc23)CC1 (configuration not stated)
growth inhibition [1]: 83% (active)
inhibition [2]: 5%
inhibition [3]: 7%
growth inhibition [4]: 89% (active)
outcome [5]: inactive
outcome [6]: inactive
outcome [7]: inactive
outcome [8]: inactive

S=C(NCCc1ccc(Cl)cc1)N1CCC(CN2CCC(c3c[nH]c4ccccc34)CC2)CC1
growth inhibition [1]: 7%
inhibition [2]: 31%
inhibition [3]: 0%
growth inhibition [4]: 90% (active)
outcome [5]: inactive
outcome [6]: inactive
outcome [7]: inactive
outcome [8]: inactive

COc1ccc(CC(C)NCC(O)c2cccc(Cl)c2)cc1C (configuration not stated)
growth inhibition [1]: 78% (active)
inhibition [2]: 11%
inhibition [3]: -6%
growth inhibition [4]: 89% (active)
outcome [5]: inactive
outcome [6]: inactive
outcome [7]: inactive
outcome [8]: inactive
